PubChem BioAssay (NCI)
Compounds without any hit were thinned out: in the full panel of roughly 83,000, 20% have a hit.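 Single-dose data. Exposure time 48 hours. Values below 10 considered active.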 Calls of active or inactive are those of the source.

tested on: MDA-MB-468 breast; assay: NCI-60 one-dose screen, 48 h (100 = growth as untreated, 0 = no growth, -100 = all killed); conditions: 10 µM unless noted

SMILES | growth
Nc1ccc(S(=O)(=O)Nc2ncccn2)cc1 | 109% (inactive)
COc1cccc(/C=C2\C=C(c3ccccc3)N(Cc3ccccc3)C2=O)c1 | 45.3% (inactive)
C[C@H](C(=O)N[C@@H](Cc1ccc(-c2ccccc2)cc1)C(=O)NC1CC(C)(C)N(C)C(C)(C)C1)c1ccc(-c2ccccc2)c(F)c1 | -86.5% (active)
c1ccc(-c2cn3c(-c4c[nH]c5ccccc45)csc3n2)cc1 | 3.41% (active)
O=C(CCOCCNC(=O)COc1ccc2c(c1)OCC(c1ccc(F)cc1)C2=O)NCCCC(O)(P(=O)(O)O)P(=O)(O)O (stereo not given) | 106% (inactive)
CN1CCN(C(=O)c2c3c(n4ccccc24)C(=O)c2ncccc2C3=O)CC1 | 88.4% (inactive)
Cc1cn(C2CCCCO2)c(=O)nc1NO (stereo not given) | 65% (inactive)
COc1ccc(-c2csc3c2-n2cccc2C3=O)cc1O | -5.84% (active)
C/C(=N\NC(=O)c1ccc(C(C)(C)C)cc1)c1ccc(O)cc1O | -26.3% (active)
COC12C=C/C(=C(/C(=O)OCc3cncnc3)C(=O)CCCCCCCCC3(OC)C=C/C(=C(/C(=O)OCc4cncnc4)C(=O)CCCCCCCC1)O3)O2 | -39.8% (active)
CCOC(=O)C1=C(C)N2C(=NC3=C(CCCC/C3=C\c3cc(OC)c(OC)c(OC)c3)C2c2cc(OC)c(OC)c(OC)c2)S1 (stereo not given) | 25.2% (inactive)
COc1cc(NC(C)CCCNC(C)C)c2ncccc2c1OC (stereo not given) | 32.8% (inactive)
COc1cc(-c2nn(-c3cccc(NC(=O)c4ccc(N5CCOCC5)c(C(F)(F)F)c4)c3)cc2-c2ccncc2)ccc1Cl | -37.8% (active)
COc1ccc(C2CC(=O)c3c(O)c(OC)c(OC)c(OC)c3O2)cc1O (stereo not given) | 8.92% (active)
O=C(O)c1ccc(Cl)cc1Nc1ccc(F)cc1 | 27.9% (inactive)
CCC(C)(C)c1ccc(OCCCCCCN2CCNCC2)cc1 | -9.22% (active)
CC1(C)N=C(N)N=C(N)N1c1ccc(CCc2ccccc2)c(Cl)c1 | -28.3% (active)
O=C(O)c1ccc(P(=O)(O)O)c([N+](=O)[O-])c1 | 98.4% (inactive)
O=c1[nH]c(CN2CCN(c3ccccc3)CC2)nc2c(Br)cc(Br)cc12 | 114% (inactive)
Cc1ccc(OC(=O)c2ccccc2)cc1 | 107% (inactive)

SMILES | growth
O=S(=O)(Nc1ccccn1)c1ccc(N=Nc2ccc(O)c3ncccc23)cc1 | 4.46% (active)
COc1cc(-c2ccc[nH]2)[nH]c1/C=C1\N=C(C)C(C(=O)NC(C)C)=C1C | 44% (inactive)
CC(C)N(C(=O)c1ccccc1)C(C)C | 86.2% (inactive)
Cc1ccccc1NC(=O)c1sc2nc3c(cc2c1N)CCCC3 | 11.8% (inactive)
COc1ccc2c(=O)c(OC)c(-c3cc(OC)c(OC)c(OC)c3)oc2c1 | 86.5% (inactive)
COc1ccc(/C=C(\C#N)c2cc3ccccc3[nH]2)cc1 | 17.7% (inactive)
NC1CC2(CCN(c3cnc(C(=O)Nc4cc(F)cc5cccnc45)cn3)CC2)C1 | 50.6% (inactive)
Cc1ccc([C@@H]2C[C@H](O)Cc3ccccc3N2)s1 | 124% (inactive)
O=C(Nc1cccc(-n2cc(-c3ccncc3)c(-c3cc(O)cc(Cl)c3)n2)c1)c1cc(C(F)(F)F)cc(C(F)(F)F)c1 | 31.2% (inactive)
COc1cc(CCC[P+](c2ccccc2)(c2ccccc2)c2ccccc2)c(OC)c2c1OCO2 | -25.3% (active)
N#Cc1c(-c2ccc(C(F)(F)F)cc2)cc(N2CC(O)C2)n2c1nc1ccccc12 | 67.1% (inactive)
CCN(CC)c1ccc2nc3c4ccccc4c(=O)cc-3n(-c3ccccc3)c2c1 | -17.5% (active)
CNC(=O)c1ccccc1Nc1nc(Nc2ccc3c(c2OC)CCC[C@H](N2CCN(CCO)CC2)C3)ncc1Cl | -52.8% (active)
O=C1C(Cl)=C(SC2=NCCN2)C(=O)c2ccccc21 | 0.366% (active)
Brc1cccc(-n2ncc3c(Nc4ccc(-c5nnc(-c6ccccc6)o5)cc4)ncnc32)c1 | 101% (inactive)
O=C(Nc1ccc2c(O)cc(S(=O)(=O)O)cc2c1)c1ccc([N+](=O)[O-])cc1 | 95.4% (inactive)
CCN(CC)c1ccc(C(=O)c2ccccc2)cc1 | 105% (inactive)
Cc1cc2c(-c3nc4ccccc4n3C)c(O)c(O)cc2c(O)c1-c1c(C)cc2c(-c3nc4ccccc4n3C)c(O)c(O)cc2c1O | 35.7% (inactive)
Cc1ccc(Nc2nccc(N(C)c3ccc4c(C)n(C)nc4c3)n2)cc1S(N)(=O)=O | 34.1% (inactive)
CCCC1CCCCN1C(=O)OCC(C)C (stereo not given) | 97.4% (inactive)
